82 compounds from PubChem BioAssay AID488896 (Broad Institute, 2010) can be followed below.

In all, about 320,000 compounds went through this assay and about 3,100 (0.97%) were called active.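 Rule for the calls: active = mean replicate inhibition of at least 70% and a set share of replicates each scoring 70 or more; inconclusive = meets just one of the two criteria; inactive = fails both criteria.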 The list comes from a sample in which actives are over-represented; it also holds similar structures and randomly drawn compounds. Non-standard residues stand in square brackets, D forms with d. Residues, ends and D or L forms follow the SMILES beside them. ξ: configuration not given here. Ac5c = NC1(C(=O)O)CCCC1; ξS = NC(CO)C(=O)O

The target in this assay is Scavenger receptor class B member 1 (Mus musculus) (UniProt Q61009). The assay can be described thus: inhibitors of SR-BI mediated HDL lipid uptake, primary screen, ldlA[mSR-BI] cells, fluorescence, single point (AID 488896).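 Note: 0% = median of neutral control wells and 100% = median of positive control wells.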 Conditions: ldlA[mSR-BI] CHO cells, DiI-HDL uptake fluorescence, 3 h; at 12.5 µM; active compounds read high.
Sequence of Scavenger receptor class B member 1 (Mus musculus) (Q61009 whole entry, looked up): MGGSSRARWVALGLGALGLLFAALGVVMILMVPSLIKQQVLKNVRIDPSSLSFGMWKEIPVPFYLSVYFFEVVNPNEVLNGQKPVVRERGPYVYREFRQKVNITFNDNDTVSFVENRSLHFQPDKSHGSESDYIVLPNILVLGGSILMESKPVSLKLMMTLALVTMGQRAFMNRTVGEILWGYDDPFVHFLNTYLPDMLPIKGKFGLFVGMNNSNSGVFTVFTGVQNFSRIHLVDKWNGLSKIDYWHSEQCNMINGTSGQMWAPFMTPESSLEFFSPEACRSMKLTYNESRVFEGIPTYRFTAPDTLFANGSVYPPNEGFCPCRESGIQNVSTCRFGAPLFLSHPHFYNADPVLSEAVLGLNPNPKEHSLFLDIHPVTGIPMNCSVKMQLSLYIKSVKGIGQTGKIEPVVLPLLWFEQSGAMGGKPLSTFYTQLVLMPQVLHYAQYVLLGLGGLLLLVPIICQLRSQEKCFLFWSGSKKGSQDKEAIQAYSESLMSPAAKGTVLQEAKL
Regarding `CC1CN(Cc2ccco2)C(=S)N(c2ccccc2)C1=O` (configuration not stated), the inhibition was -33.1% (inactive).

As to `O=C(Nc1cccc(S(=O)(=O)Nc2ccc(Cl)cc2)c1)c1ccc2c(c1)OCCO2`, the inhibition is 70.2% (active).

For the compound `COc1cc(C(=O)NNC(=O)c2ccc(S(=O)(=O)N3CCCCC3)cc2)cc(OC)c1OC`, the inhibition was -0.571% (inactive).

Take `CCOc1ccc2c(c1)C(c1ccc(C)cc1)=NNC(c1ccc(C)cc1)=N2`: the inhibition is 85.5% (active).

Turning to `O=C(O)c1ccc(Cn2cnc3c(=S)nc[nH]c32)cc1`, the inhibition is -20.4% (inactive).

As to `COc1ccc(C(=O)Nc2ccc3nc(N4CCCCC4)cc(C)c3c2)cc1OC`, the inhibition was 44.3% (inactive).

Consider `CCOc1ccc(C(=O)Nc2ccc(S(=O)(=O)NCC3CCCO3)cc2)cc1OCC` (configuration not stated), for which the inhibition was 82.5% (active).

Regarding `Oc1c(CN2CCOCC2)ccc(CN2CCOCC2)c1O`, the inhibition was 0.438% (inactive).

In the case of `CCCCC(=O)NC(c1ccc(OC)c(OC)c1)c1ccc2cccnc2c1O` (configuration not stated), the inhibition was 3.38% (inactive).

`O=C1NCC(c2ccccc2)(c2ccccc2)C(=O)N1`: the inhibition is -22.9% (inactive).

Regarding `O=C(NNC(=O)c1cc(S(=O)(=O)N2CCCCC2)ccc1Cl)c1ccccc1O`, the inhibition was 108% (active).

On to `CCOc1ccc(-c2nnn(CC(=O)N3CCN(c4ccc(OC)cc4)CC3)n2)cc1OCC`, for which the inhibition was 82% (active).

On to `CCn1c2ccccc2c2cc(NC(=O)COC(=O)c3ccccc3Br)ccc21`, for which the inhibition was -7.34% (inactive).

Consider `CCc1c(Nc2ccccc2Cl)nc(N)[nH]c1=O`, for which the inhibition is -15.3% (inactive).

As to `O=C(Nc1ccc(S(=O)(=O)N2CCOCC2)cc1)C1CCN(S(=O)(=O)c2ccc(Cl)cc2)CC1`, the inhibition was -8.47% (inactive).

`COc1ccc(CCN2CC(C(=O)OCC(=O)NCc3ccccc3Cl)CC2=O)cc1OC` (configuration not stated): the inhibition is -1.72% (inactive).

For `COc1ccc(/C=C2/CCCc3ccccc3C2=O)cc1`, the inhibition is 12.7% (inactive).

For `CCCCN1CC(CO)Oc2cccc(F)c2S1(=O)=O` (configuration not stated), the inhibition is -10.7% (inactive).

Take `O=C1CC[C@@H]2CC3(C[C@@H]4CCN1[C@H]24)Nc1cc([N+](=O)[O-])ccc1NC3=NC1CCCCC1` (some centres not stated): the inhibition is 1.95% (inactive).

For `CN1CCC(N(C)C(=O)c2ccc(Cl)c(S(=O)(=O)Nc3ccc(Cl)cc3)c2)CC1`, the inhibition is -12% (inactive).

Regarding `CCOC(=O)C(CO)NC(=O)C1(NC(C)=O)CCCC1` (configuration not stated) (Ac-[Ac5c]-[ξS]-OEt), the inhibition is -1.77% (inactive).

On to `Cc1ccc(NS(=O)(=O)c2ccc(C)c(NC(=O)COc3ccc4ccccc4c3)c2)c(C)c1`, for which the inhibition was 78.5% (active).

For `S=C(Nc1ccccc1)Nc1ccc2ccccc2c1`, the inhibition is 9.12% (inactive).

As for `Cc1cccc(NC(=O)c2cc([N+](=O)[O-])ccc2N2CCN(C)CC2)c1`, the inhibition is 13.3% (inactive).

For `COC(=O)c1ccc(NCc2cc(O)ccc2O)cc1`, the inhibition was -3.37% (inactive).

`CCCCC(=O)Nc1nc(C)c(-c2csc(Nc3ccc(Cl)cc3)n2)s1`: the inhibition was 103% (active).

As for `COc1cccc(C(=O)NNC(=O)c2cccc(F)c2)c1`, the inhibition was -14.2% (inactive).

With `O=C(Nc1ccc(-c2csc(Nc3cccc(C(F)(F)F)c3)n2)cc1)c1cccc(C(F)(F)F)c1`, the inhibition was 109% (active).

As to `CCCC(=O)Nc1ccc(Cl)c(NC(=O)c2ccc(Br)o2)c1`, the inhibition was 70.8% (active).

With `CCC(C)C1(C2CCCC2)NC(=O)NC1=O` (configuration not stated), the inhibition was -1.25% (inactive).

Take `CCCCC(=O)Nc1ccc(C(=O)Nc2cc(C(F)(F)F)ccc2Cl)cc1`: the inhibition was 67.9% (inactive).

For the compound `O=C1OC(Oc2ccc(Br)cc2)(c2ccccc2)c2ccccc21` (configuration not stated), the inhibition is 0.981% (inactive).

Regarding `CC1=CC(C)(C)N(C(=O)CSc2nnc(-c3ccccc3)o2)c2ccc(C)cc21`, the inhibition is 73.5% (active).

For `CN(C(=O)c1ccccn1)c1nnc(-c2ccccn2)s1`, the inhibition is -7.4% (inactive).

For the compound `O=C(NCc1ccccc1)c1cccc(NC(=O)C2CCCCC2)c1`, the inhibition was 0.488% (inactive).

Take `Cc1ccc(Cn2c(C)c3cnn(CC(=O)NCCN4CCOCC4)c(=O)c3c2C)cc1`: the inhibition is 22.1% (inactive).

Regarding `Cc1cccc(NC(=O)CSc2nnc(-c3ccco3)o2)c1`, the inhibition is -5.55% (inactive).

Turning to `Cc1ccc(S(=O)(=O)N2CCN(C(=O)c3cc(S(=O)(=O)N4CCOCC4)ccc3F)CC2)cc1`, the inhibition is -4.26% (inactive).

As for `NC(=O)c1ncn([C@@H]2O[C@H](CNCc3cnc(N4CCOCC4)s3)[C@@H](O)[C@H]2O)n1`, the inhibition is 12% (inactive).

Turning to `Cc1ccc(/C=N/NC(=O)C2=NNC(c3ccccc3)(c3ccccc3)C2)c(O)c1`, the inhibition is 106% (active).

In the case of `COc1cccc(/C=C2\SC(=N)N(c3ccc(F)cc3)C2=O)c1`, the inhibition was 80.3% (active).

On to `O=C(N/N=C/c1ccccn1)c1ccc(S(=O)(=O)N2CCCCCC2)cc1`, for which the inhibition was 10.6% (inactive).

Turning to `CC(=O)OC1CCC2C3CCC4=C(CC(F)C(=O)C4)C3CCC12C` (configuration not stated), the inhibition was 3.99% (inactive).

Turning to `c1ccc(C(=NNc2nc3ccccc3s2)c2ccccn2)cc1`, the inhibition is 40.5% (inactive).

Regarding `COc1ccc(NC(=S)NCCN2CCC(C)CC2)cc1`, the inhibition is 1.02% (inactive).

Turning to `Cc1ccc(-c2csc(C(C#N)=C(O)CN3CCN(C(=O)c4ccco4)CC3)n2)cc1`, the inhibition is 4.1% (inactive).

On to `COc1ccc(CNC(=O)COC(=O)C2=Cc3ccccc3OC2)cc1`, for which the inhibition was -3.54% (inactive).

With `Oc1ccc(-c2nc3ccccc3nc2-c2ccc(O)cc2O)c(O)c1`, the inhibition was 26% (inactive).

`Cc1ccccc1OCC(=O)Nc1ccc2c(c1)ncn2C`: the inhibition is 9.34% (inactive).

With `Cn1c(=O)[nH]c2c(c(C(=O)O)nn2C)c1=O`, the inhibition was -13.4% (inactive).

`COc1cc(/C=N/NC(=O)Nc2ccccc2)ccc1OCCOc1ccccc1C`: the inhibition was 71.4% (active).

As to `CCC1([N+](=O)[O-])COC(c2ccc(C)cc2)OC1` (configuration not stated), the inhibition was -12.8% (inactive).

For `CCC(=O)c1ccc(OCC(=O)Nc2ccc(N3CCCCC3)cc2)cc1`, the inhibition was 35.5% (inactive).

Turning to `O=C(c1cccnc1)N(Cc1ccccc1)C(=O)c1cccnc1`, the inhibition is -2.46% (inactive).

With `Cc1ccc(SCc2c(C(=O)N/N=C/C3CC=CCC3)nnn2-c2nonc2N)cc1` (configuration not stated), the inhibition was -16.5% (inactive).

Consider `O=S(=O)(O)c1cc2onnc2c2ccccc12`, for which the inhibition is -15.5% (inactive).

Turning to `O=[N+]([O-])c1ccc(NS(=O)(=O)c2ccccc2)c(Cl)c1`, the inhibition was -84.4% (inactive).

Regarding `CC(Nc1ccc([N+](=O)[O-])cc1[N+](=O)[O-])c1ccccc1` (configuration not stated), the inhibition is 21.4% (inactive).

Turning to `CCOc1ccc(NC(=O)c2ccc(NC(=O)C3CCCO3)cc2)cc1` (configuration not stated), the inhibition is 24.7% (inactive).

`CC1(C)C(=O)CCC2(C)C1=CCC1C2C(=O)CC2(C)C1CCC2(O)C(=O)CO` (configuration not stated): the inhibition was -7.32% (inactive).

Regarding `O=C(Cc1ccc(NC(=O)C2CCCN(C(=O)C3CCCCC3)C2)cc1)Nc1cccc(C(=O)N2CCCCC2)c1` (configuration not stated), the inhibition is 43.2% (inactive).

As to `COC(=O)C1CC2=C(CC(C)(C)CC2=O)N(c2ccccc2)C1=O` (configuration not stated), the inhibition was -15.5% (inactive).

`O=C1/C(=C\c2ccc([N+](=O)[O-])cc2)CS(=O)(=O)C/C1=C/c1ccc([N+](=O)[O-])cc1`: the inhibition is 17.7% (inactive).

Take `COC(=O)CC(CC(=O)OC)n1cccc1`: the inhibition is -7.62% (inactive).

Turning to `COc1ccccc1NC(=O)c1cc(Cl)nc2ccccc12`, the inhibition was 66.5% (inactive).

On to `CC1CN(Cc2ccccc2)C(=S)NC1=O` (configuration not stated), for which the inhibition was -4.96% (inactive).

For the compound `CN(C(=O)c1cccc(NC(=O)Cc2ccc(NC(=O)C3CCN(C(=O)C4CCCCC4)CC3)cc2)c1)C1CCC1`, the inhibition was 28.2% (inactive).

On to `Cc1cc2c(cc1C)NC1(C[C@H]3CCC(=O)N4CC[C@@H](C1)[C@@H]34)C(=NC(C)(C)CC(C)(C)C)N2` (some centres not stated), for which the inhibition is -27.8% (inactive).

For `COc1ccc(C(=O)Nc2ccc(C3(C#N)CCCC3)cc2)cc1OC`, the inhibition is 82% (active).

Consider `O=C(c1cc(-c2ccc(Cl)s2)nc2ccccc12)N1CCOCC1`, for which the inhibition is 19.5% (inactive).

On to `CCC1CCCCN1C(=S)Nc1ccc(C(C)=O)cc1` (configuration not stated), for which the inhibition was -13.3% (inactive).

With `COc1cccc(C(=O)Nc2nc3ccc(S(C)(=O)=O)cc3s2)c1`, the inhibition is 70.8% (active).

Take `CCCC(O)(c1ccccc1)C(c1ccccc1)c1ccccn1` (configuration not stated): the inhibition is 11.7% (inactive).

In the case of `CC1C(C)N(C(=O)CCl)c2ccccc2N1C(=O)CCl` (configuration not stated), the inhibition was -12% (inactive).

On to `CC1(C)Cc2cccc(OCC(=O)N3CCN(c4ccc([N+](=O)[O-])cc4)CC3)c2O1`, for which the inhibition was 71.3% (active).

As to `COc1ccc(NC(=O)c2cc(-c3cc(OC)c(OC)c(OC)c3)nc3ccccc23)c(OC)c1`, the inhibition was 78.3% (active).

As to `O=C(O)c1ccc(OCC2CCCO2)cc1` (configuration not stated), the inhibition was -17.3% (inactive).

For `CCCCN(C(=O)CSCc1ccc(C)cc1)c1c(N)n(Cc2ccccc2)c(=O)[nH]c1=O`, the inhibition was 7.84% (inactive).

With `COc1ccc(CCNC(=O)COc2cc(C)cc3oc(=O)c(C)c(C)c23)cc1OC`, the inhibition was 6.42% (inactive).

Take `Cc1ccc(Nc2nc(N3CCOCC3)nc(N3CCOCC3)n2)cc1Cl`: the inhibition is 55% (inactive).

Turning to `O=C(CC1SC(N2CCOCC2)=NC1=O)Nc1ccccc1F` (configuration not stated), the inhibition was -4.16% (inactive).

Regarding `Cc1nc2ccc(N)nc2nc1C`, the inhibition is 22.1% (inactive).
